Records with an inconclusive call do not appear. Activity calls are given as the source filed them. Unless noted, calls come from the whole dose curve; as a rule, active = well fitted curve in the direction sought with a large enough effect; inconclusive = small, poorly fitted or top-dose-only effect, or another doubt; inactive = no such curve, though single readings can be large; an effect the other way counts as inactive or inconclusive.
How the values were obtained:
[1] = AP1 Signaling Pathway (AID 357; active = well fitted curve in either direction with a large enough effect, not every such curve was filed as active; note: % is set by controls: 0 for no effect and ±100 for the full control effect)
How it was run: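 ME-180 cells with beta-lactamase reporter under AP-1 response element, stimulated with EC50 EGF; compounds tested in titration series, 5 h at 37 °C. CCF4 substrate added 2.5 h at room temperature; 460/530 nm emission ratio gave %activity and AC50.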

[2] = NFAT Signaling Pathway (AID 444; active = well fitted curve in either direction with a large enough effect, not every such curve was filed as active;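 note: carbachol stimulus at about its EC50 of 1 µM final; % is set by controls: 0 for no effect and ±100 for the full control effect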); conditions: Jurkat NFAT-bla M1, carbachol, beta-lactamase ratio, 5 h; at 17.2 µM (top of the series) unless noted
How it was run: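 Jurkat cells with NFAT-driven β-lactamase reporter and co-expressed M1 receptor, stimulated with carbachol (final 1 uM, ~EC50), compound titration, 5 h at 37 °C. CCF4 loaded 1 h at RT; 460/530 nm ratio gave %activity and AC50.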

[3] = Stat Signaling Pathway (AID 446; active = well fitted curve in either direction with a large enough effect, not every such curve was filed as active;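 note: ME-180 cervical cancer cells given 40 pM IL-6 alongside compound; SIE-controlled beta-lactamase reporter measured as 460/530 nm FRET emission ratio; % is set by controls: 0 for no effect and ±100 for the full control effect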)
How it was run: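 Overnight-plated ME-180 cells bearing a STAT Inducible Element beta-lactamase reporter; 5 h co-exposure to compound and 40 pM IL-6; values normalized to 300 pM IL-6 and 125 nM JAK inhibitor controls.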

[4] = target: Glucocorticoid receptor (Homo sapiens) (UniProt P04150); test: GR-GFP Redistribution (AID 450;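 active = compounds whose dose series gives a full or clear partial fitted curve of increased nuclear translocation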; note: potency is the fitted concentration of half-maximal effect); conditions: U2OS GR-GFP nuclear translocation, laser cytometry, 2 h
[5] = target: Glucocorticoid receptor (Homo sapiens) (UniProt P04150); test: GR-EFC Redistribution (AID 451; calls by dose curve; note: potency is the fitted concentration of half-maximal effect); conditions: CHO-K1 GR-EFC translocation, beta-gal luminescence, 2 h
How it was run: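 CHO-K1 cells expressing nuclear EA and GR-ED fragments of b-gal; compounds titrated up to 46 uM final, 2 h at 37 C. GR nuclear translocation read as complemented b-gal luminescence after 1 h RT detection.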

[6] = target: Mitogen-activated protein kinase 10 (Mus musculus) (UniProt Q61831); test: JNK3 AlphaScreen Assay (AID 530; active = well fitted curve in either direction with a large enough effect, not every such curve was filed as active;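 note: kinase came from lysate of stimulated human HepG2 cells; signal reports phosphorylation of biotinylated GST-cJun 1-79 at Ser73 with 10 µM ATP; % is set by controls: 0 for no effect and ±100 for the full control effect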)
How it was run: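 HepG2 lysate (IL-1b/TNFa pre-activated) + biotin-GST-cJun 1-79 + anti-pSer73 cJun; cpd titration, 15 min RT; ATP 10 uM start; Tris pH 7.6, MgCl2, DTT, vanadate; beads in EDTA buffer; AlphaScreen.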

[7] = Cell Viability - BJ (AID 421; calls by dose curve;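 note: potency is the fitted concentration of half-maximal effect; cells exposed to compound for 40 hours at 37 °C before readout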); conditions: BJ fibroblast viability, qHTS
How it was run: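 Quantitative HTS: ATP depletion in BJ cells after 40 hr compound exposure in complete culture medium, detected with CellTiter-Glo; AC50 from standard Hill fits.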

[8] = Cell Viability - Jurkat (AID 426;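 active = dose-dependent loss of cell ATP signal giving a full or clear fitted curve, ranked by lower potency value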;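 note: potency is the fitted concentration of half-maximal effect; cells exposed to compound for 40 hours at 37 °C before ATP read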); conditions: qHTS
How it was run: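 Cytotoxicity was scored as loss of cellular ATP, measured by luciferase-based luminescence, in Jurkat clone E6-1 cells after 40 h compound treatment; tamoxifen and doxorubicin served as positive controls.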

[9] = Cell Viability - Hek293 (AID 427;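 active = compounds whose dose-response curve shows a full or clear partial loss of cell viability, called from curve shape rather than a numeric limit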;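 note: potency is the fitted concentration of half-maximal effect; cells exposed to compound for 40 hours at 37 °C before reading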); conditions: qHTS
How it was run: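 AC50 values derive from Hill-modelled concentration-response of ATP-based luminescence, normalized between DMSO-only and 100 uM tamoxifen controls. Cells were exposed in complete culture medium for 40 hr at 37 °C before detection.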

[10] = Cell Viability - HepG2 (AID 433; calls by dose curve;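 note: potency is the fitted concentration of half-maximal effect; potency for ATP loss meaning cytotoxicity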); conditions: qHTS
How it was run: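 HepG2 hepatocellular carcinoma cells (1500/well) were treated with compounds for 40 h at 37 °C in complete medium; intracellular ATP was read by CellTiter-Glo luminescence. Data were normalized to DMSO and 100 uM tamoxifen, and AC50 came from Hill fits.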

[11] = Cell Viability - MRC5 (AID 434; calls by dose curve;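 note: potency is the fitted concentration of half-maximal effect; potency reflects cytotoxicity seen as loss of intracellular ATP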); conditions: MRC5 lung fibroblast viability, qHTS
How it was run: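 ATP luminescence read-out (CellTiter-Glo, 20 min RT) after 40 hr, 37 °C compound exposure of 1500 MRC5 cells/well. Data normalized to DMSO (basal) and 100 uM tamoxifen (100% inhibition); AC50 from standard Hill equation.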

[12] = Cell Viability - SK-N-SH (AID 435; calls by dose curve;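 note: potency is the fitted concentration of half-maximal effect; compound exposure lasted 40 h at 37 °C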); conditions: SK-N-SH neuroblastoma cell viability qHTS
How it was run: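 SK-N-SH human neuroblastoma cells (1500/well) were exposed to compounds in complete medium for 40 h at 37 °C, and intracellular ATP was then measured by CellTiter-Glo luminescence. AC50 was taken from Hill fits, normalized to DMSO and 100 uM tamoxifen.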

[13] = Cell Viability - NIH 3T3 (AID 541); conditions: NIH 3T3 cell viability, qHTS; activity change, negative = cytotoxicity: at 92.2 µM (top of the series);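 note: plate controls were DMSO alone for no effect and tamoxifen positive control for full effect; nearly all actives have a fitted effect of over 25% in size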
How it was run: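 In this cytotoxicity screen, acute toxicity is scored as an ATP drop measured by CellTiter-Glo in NIH 3T3 fibroblasts following a 40 hr, 37 °C incubation with compound.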

[14] = Cell Viability - HUV-EC-C (AID 542); note: % is set by controls: 0 for no effect and ±100 for the full control effect; nearly all actives have a fitted effect of over 35% in size
How it was run: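 Concentration-dependent ATP loss in HUV-EC-C cells is the measure. Exposure lasts 40 hr at 37 °C; luminescence follows CellTiter-Glo addition, and Hill fits give AC50.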

[15] = Cell Viability - H-4-II-E (AID 543); note: nearly all actives have a fitted effect of over 35% in size; note: potency is the fitted concentration of half-maximal effect
How it was run: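 AC50 from Hill-modelled qHTS concentration-response curves. H-4-II-E rat hepatoma cells in complete medium, 40 hr exposure at 37 °C, viability by CellTiter-Glo ATP luminescence.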

[16] = Cell Viability - SH-SY5Y (AID 544); note: nearly all actives have a fitted effect of over 55% in size; note: potency is the fitted concentration of half-maximal effect
How it was run: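 Quantitative HTS in SH-SY5Y neuroblastoma cells, 40 hr treatment at 37 °C, ATP content by luciferase luminescence; AC50 from Hill fits.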

[17] = Cell Viability - Renal Proximal Tubule (AID 545); conditions: renal proximal tubule cells viability, primary cells of rat origin; at 91.7 µM (top of the series);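 note: 0% = DMSO only and -100% = 100 µM tamoxifen; nearly all actives have a fitted effect of over 40% in size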
How it was run: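 Primary rat renal proximal tubule cells (1000/well) were treated with compounds for 40 hr at 37 °C in complete medium. Intracellular ATP was measured by CellTiter-Glo luminescence, and AC50 values came from Hill-equation fits of concentration-response data.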

[18] = Cell Viability - Mesenchymal (AID 546);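 note: cells exposed to compound for 40 hours before reading; 0% = DMSO only and -100% = 100 µM tamoxifen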
How it was run: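 Human renal mesenchymal cells (glomerulus-derived), 1000 cells/well, 5 hr 37 °C pre-incubation; compound 40 hr, 37 °C; CellTiter-Glo, 20 min RT; luminescence; AC50 via Hill equation.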

[19] = target: Cytochrome P450 1A2 (Homo sapiens) (UniProt P05177); test: p450-cyp1a2 (AID 410; calls by dose curve; note: potency is the fitted concentration of half-maximal effect)
How it was run: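 Read-out is luminescence from luciferin produced by CYP1A2 demethylation of Luciferin-ME (100uM, at Km). Detection reagent stopped the 60 min NADPH-dependent reaction; signals were normalized to 57 uM furafylline.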

[20] = target: Lysosomal acid glucosylceramidase (Homo sapiens) (UniProt P04062); test: Glucocerebrosidase-p2 (AID 348; in the data active = potency below about 10 µM; note: potency is the fitted concentration of half-maximal effect); conditions: purified GBA, blue fluorogenic substrate, 40 min
How it was run: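 Normal human glucocerebrosidase (0.2 nM) with blue fluorogenic substrate (80 uM final) in citrate/phosphate pH 5.9 with 10mM sodium taurocholate, 0.01% tween-20; 40 min RT, NaOH/glycine stop; fluorescence Ex 365/Em 440; AC50 from a titration from 0.6 nM upwards.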

Glucocorticoid receptor (Homo sapiens), sequence (P04150 whole entry, looked up, the tested form may be a part): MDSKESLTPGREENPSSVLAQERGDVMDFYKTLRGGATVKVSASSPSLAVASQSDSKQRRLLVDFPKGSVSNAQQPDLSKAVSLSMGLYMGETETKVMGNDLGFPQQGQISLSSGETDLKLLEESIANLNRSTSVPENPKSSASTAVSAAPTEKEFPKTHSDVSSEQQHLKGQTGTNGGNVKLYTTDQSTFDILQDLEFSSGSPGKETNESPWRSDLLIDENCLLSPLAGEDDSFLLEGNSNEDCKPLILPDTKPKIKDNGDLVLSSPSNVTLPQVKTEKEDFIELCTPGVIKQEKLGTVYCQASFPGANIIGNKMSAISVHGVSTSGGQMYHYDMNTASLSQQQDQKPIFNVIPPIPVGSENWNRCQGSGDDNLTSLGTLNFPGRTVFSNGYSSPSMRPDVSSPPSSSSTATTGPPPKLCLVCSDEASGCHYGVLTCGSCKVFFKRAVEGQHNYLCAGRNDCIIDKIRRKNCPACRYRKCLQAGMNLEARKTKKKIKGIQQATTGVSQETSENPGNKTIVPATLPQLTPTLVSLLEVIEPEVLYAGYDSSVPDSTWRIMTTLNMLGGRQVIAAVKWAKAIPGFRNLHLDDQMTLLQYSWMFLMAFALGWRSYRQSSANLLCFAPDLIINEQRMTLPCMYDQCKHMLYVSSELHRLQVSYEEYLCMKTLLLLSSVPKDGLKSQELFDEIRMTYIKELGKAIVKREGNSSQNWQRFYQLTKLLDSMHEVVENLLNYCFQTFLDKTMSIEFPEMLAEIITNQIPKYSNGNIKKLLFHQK
Cytochrome P450 1A2 (Homo sapiens), sequence (P05177 whole entry, looked up): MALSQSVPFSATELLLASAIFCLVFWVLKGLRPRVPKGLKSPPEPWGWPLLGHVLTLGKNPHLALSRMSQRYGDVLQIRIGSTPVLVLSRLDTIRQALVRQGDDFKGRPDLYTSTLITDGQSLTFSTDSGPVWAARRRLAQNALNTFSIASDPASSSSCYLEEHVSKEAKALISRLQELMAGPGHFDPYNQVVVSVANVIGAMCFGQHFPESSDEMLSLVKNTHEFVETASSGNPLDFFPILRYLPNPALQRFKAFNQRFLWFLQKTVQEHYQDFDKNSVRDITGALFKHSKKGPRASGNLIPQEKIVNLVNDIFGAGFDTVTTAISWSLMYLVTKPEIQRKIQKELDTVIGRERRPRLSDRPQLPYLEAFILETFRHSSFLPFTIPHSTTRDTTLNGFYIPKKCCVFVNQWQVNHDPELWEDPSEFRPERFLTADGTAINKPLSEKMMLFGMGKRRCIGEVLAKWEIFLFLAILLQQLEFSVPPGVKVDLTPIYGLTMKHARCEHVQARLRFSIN
Lysosomal acid glucosylceramidase (Homo sapiens), sequence (P04062 whole entry, looked up): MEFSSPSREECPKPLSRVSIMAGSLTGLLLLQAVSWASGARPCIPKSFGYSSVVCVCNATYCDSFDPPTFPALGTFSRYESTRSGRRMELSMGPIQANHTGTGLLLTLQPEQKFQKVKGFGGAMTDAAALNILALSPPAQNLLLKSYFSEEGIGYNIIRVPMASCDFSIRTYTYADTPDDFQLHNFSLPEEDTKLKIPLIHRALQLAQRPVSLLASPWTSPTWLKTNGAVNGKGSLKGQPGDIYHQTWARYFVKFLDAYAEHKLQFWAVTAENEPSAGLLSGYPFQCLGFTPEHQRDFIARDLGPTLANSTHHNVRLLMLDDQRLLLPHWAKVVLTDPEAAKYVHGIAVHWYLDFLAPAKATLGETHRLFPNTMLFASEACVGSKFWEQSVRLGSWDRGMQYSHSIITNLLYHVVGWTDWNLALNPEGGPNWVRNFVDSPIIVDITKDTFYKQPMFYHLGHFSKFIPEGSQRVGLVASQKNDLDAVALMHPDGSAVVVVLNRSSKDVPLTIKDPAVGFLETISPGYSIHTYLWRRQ

CC1(C)S[C@@H]2[C@H](NC(=O)C3(N)CCCCC3)C(=O)N2[C@H]1C(=O)O
inactive: outcome [1] | activity change, negative = inhibition [2] -19.8% | outcome [3] | Potency [4] > 20.6 µM | Potency [5] > 20.6 µM | outcome [6]

OCl
inactive: Potency [7] > 92 µM | Potency [8] > 92 µM | Potency [9] > 92 µM | Potency [10] > 92 µM | Potency [11] > 92 µM | Potency [12] > 92 µM | outcome [6] | activity change, negative = cytotoxicity [13] -13.5% | Potency [14] | Potency [15] | Potency [16] | activity change, negative = cytotoxicity [17] 2.44% | outcome [18]

CCc1cn([C@H]2C[C@H](O)[C@@H](CO)O2)c(=O)[nH]c1=O
inactive: outcome [1] | activity change, negative = inhibition [2] 23.4% | outcome [3] | Potency [4] > 20.6 µM

O=C1NCCN1c1ncc([N+](=O)[O-])s1
inactive: outcome [1] | activity change, negative = inhibition [2] -7.97% | outcome [3] | Potency [4] > 20.6 µM | Potency [5] > 20.6 µM | outcome [6]

O=C(O)c1ccc(OCCn2ccnc2)cc1
inactive: outcome [1] | activity change, negative = inhibition [2] -10.7% | outcome [3] | Potency [4] > 20.6 µM

O=C(O)CCC(=O)c1ccc(-c2ccccc2)cc1
inactive: outcome [1] | activity change, negative = inhibition [2] -7.68% | outcome [3] | Potency [4] > 20.6 µM | Potency [5] > 20.6 µM | outcome [6]
active: Potency [19] 12.6 µM

O=P(O)(O)OP(=O)(O)O
inactive: Potency [20] > 11.4 µM | outcome [1] | activity change, negative = inhibition [2] 3.99% [at 7.69 µM] | outcome [3] | Potency [4] > 46 µM | Potency [5] > 9.22 µM | activity change, negative = inhibition [6] 0.801% [at 11.4 µM]

CO
inactive: Potency [7] > 92 µM | Potency [8] > 92 µM | Potency [9] > 92 µM | Potency [10] > 92 µM | Potency [11] > 92 µM | Potency [12] > 92 µM | outcome [6] | activity change, negative = cytotoxicity [13] -1.78% | Potency [14] | Potency [15] | Potency [16] | activity change, negative = cytotoxicity [17] 5.17% | outcome [18]

CO/N=C(/C(=O)N[C@@H]1C(=O)N2C(C(=O)O)=C(COC(N)=O)CS[C@H]12)c1ccco1
inactive: Potency [7] > 92 µM | Potency [8] > 92 µM | Potency [9] > 92 µM | Potency [10] > 92 µM | Potency [11] > 92 µM | Potency [12] > 92 µM | outcome [6] | activity change, negative = cytotoxicity [13] -7.55% | Potency [14] | Potency [15] | Potency [16] | activity change, negative = cytotoxicity [17] 4.36% | outcome [18]

C=C1C(CCl)(CCl)C2(Cl)C(Cl)C(Cl)C1(Cl)C2(Cl)Cl (centres undefined)
inactive: Potency [10] > 92 µM | Potency [11] > 92 µM
active: Potency [8] 31 µM | Potency [9] 48.2 µM | Potency [12] 50 µM | activity change, negative = cytotoxicity [13] -80.2% | Potency [15] 50.1 µM | Potency [16] 31.6 µM | activity change, negative = cytotoxicity [17] -88.3%

c1ccc2ccccc2c1
inactive: Potency [7] > 92 µM | Potency [8] > 92 µM | Potency [9] > 92 µM | Potency [10] > 92 µM | Potency [11] > 92 µM | Potency [12] > 92 µM | outcome [6] | activity change, negative = cytotoxicity [13] 0.772% | Potency [14] | Potency [15] | Potency [16] | activity change, negative = cytotoxicity [17] 1.8% | outcome [18]

OC[C@H]1O[C@@H]2O[C@H]3[C@H](O)[C@@H](O)[C@@H](O[C@H]4[C@H](O)[C@@H](O)[C@@H](O[C@H]5[C@H](O)[C@@H](O)[C@@H](O[C@H]6[C@H](O)[C@@H](O)[C@@H](O[C@H]7[C@H](O)[C@@H](O)[C@@H](O[C@H]1[C@H](O)[C@H]2O)O[C@@H]7CO)O[C@@H]6CO)O[C@@H]5CO)O[C@@H]4CO)O[C@@H]3CO
inactive: Potency [7] > 92 µM | Potency [8] > 92 µM | Potency [9] > 92 µM | Potency [10] > 92 µM | Potency [11] > 92 µM | Potency [12] > 92 µM | outcome [6] | activity change, negative = cytotoxicity [13] -6.68% | Potency [14] | Potency [15] | Potency [16] | activity change, negative = cytotoxicity [17] -2.88% | outcome [18]

C/C=C/C=C/C(=O)O
inactive: Potency [7] > 92 µM | Potency [8] > 92 µM | Potency [9] > 92 µM | Potency [10] > 92 µM | Potency [11] > 92 µM | Potency [12] > 92 µM | outcome [6] | activity change, negative = cytotoxicity [13] 8.21% | Potency [14] | Potency [15] | Potency [16] | activity change, negative = cytotoxicity [17] -2.27% | outcome [18]

NCCN
inactive: Potency [7] > 92 µM | Potency [8] > 92 µM | Potency [9] > 92 µM | Potency [10] > 92 µM | Potency [11] > 92 µM | Potency [12] > 92 µM | outcome [6] | activity change, negative = cytotoxicity [13] -4.12% | Potency [14] | Potency [15] | Potency [16] | activity change, negative = cytotoxicity [17] 7.8% | outcome [18]

C[C@@](Cc1ccc(O)c(O)c1)(NN)C(=O)O
inactive: Potency [4] > 46 µM | Potency [5] > 46 µM

Nc1ncnc2c1ncn2[C@H]1CC[C@@H](CO)O1
inactive: Potency [7] > 92 µM | Potency [8] > 92 µM | Potency [9] > 92 µM | Potency [10] > 92 µM | Potency [11] > 92 µM | Potency [12] > 92 µM | outcome [6] | activity change, negative = cytotoxicity [13] 7.1% | Potency [14] | Potency [15] | Potency [16] | activity change, negative = cytotoxicity [17] 2.7% | outcome [18]

Source: PubChem BioAssay (NCATS)
